System: Vero E6 infected with SARS-CoV-2
Test: inhibition of SARS-CoV-2 cytopathic effect; higher = more antiviral protection, active = above 15
Settings: 48 h

Measured: inhibition of SARS-CoV-2 cytopathic effect

NCCCC(O)(P(=O)(O)O)P(=O)(O)O [alendronate]
inactive: 1 nM -2.08% | 8.33 nM -1.44% | 100 nM 0.15% | 833.33 nM -0.56% | 10000 nM -0.44%

CCOC(=O)[C@H](CCc1ccccc1)N[C@H]1CS[C@H](c2cccs2)CN(CC(=O)O)C1=O [temocapril]
inactive: 1 nM -2.77% | 8.33 nM -0.7% | 100 nM 1.38% | 833.33 nM -0.25% | 10000 nM -3.19%

CCOC(=O)C1=C(N)Oc2ccc(Br)cc2C1C(C#N)C(=O)OCC (stereo not given)
inactive: 1 nM -0.86% | 8.33 nM 0.28% | 100 nM 0.47% | 833.33 nM 0.895% | 10000 nM 2.46%

CCCCc1nc2cc(/C=C/C(=O)NO)ccc2n1CCN(CC)CC
inactive: 1 nM 2.32% | 8.33 nM -0.4% | 100 nM -5.57% | 833.33 nM -20.5% | 10000 nM -27.9%

CC(=O)c1cnc2ccc(-c3cc(Cl)c(O)c(Cl)c3)nc2c1N[C@H]1CC[C@H](CN(C)C)CC1
inactive: 1 nM -1.51% | 8.33 nM 0.72% | 100 nM -1.37% | 833.33 nM 0.11% | 10000 nM -5.46%

O=C(O)c1cccnc1C(=O)O [quinolinic-acid]
inactive: 1 nM 1.12% | 8.33 nM -1.19% | 100 nM 0.73% | 833.33 nM -1.65% | 10000 nM -4.35%

CCOC(=O)/C=C(C)/C=C/C=C(C)/C=C/c1c(C)cc(OC)c(C)c1C [etretinate]
inactive: 1 nM -2.16% | 8.33 nM 0.11% | 100 nM 0.84% | 833.33 nM 2.68% | 10000 nM 3.85%

Source: the supplement of paper PMC13380429
